Data reported in PubChem BioAssay AID1851 (National Center for Advancing Translational Sciences (NCATS), 2009).
The whole screen tested about 16,000 compounds, of which about 5,700 (36%) were called active. Not shown: some 24% with an inconclusive outcome. Some of the results follow. Values without a mark were called inactive. Calls follow the shape of the dose curve; as a rule, active = well fitted curve in the direction sought with a large enough effect; inconclusive = small, poorly fitted or top-dose-only effect, or effect the other way; inactive = no such curve, though single readings can be large or run the other way.

Molecular target: Cytochrome P450 1A2 (Homo sapiens) (UniProt P05177)
Assay: Cytochrome panel assay with activity outcomes
Details: recombinant CYP, pro-luciferin dealkylation, luminescence, p450-cyp1a2; series mostly up to 57.1 µM
% is scaled to controls: 0 for no effect and ±100 for the full control effect.

Sequence of Cytochrome P450 1A2 (Homo sapiens) (P05177 whole entry, looked up): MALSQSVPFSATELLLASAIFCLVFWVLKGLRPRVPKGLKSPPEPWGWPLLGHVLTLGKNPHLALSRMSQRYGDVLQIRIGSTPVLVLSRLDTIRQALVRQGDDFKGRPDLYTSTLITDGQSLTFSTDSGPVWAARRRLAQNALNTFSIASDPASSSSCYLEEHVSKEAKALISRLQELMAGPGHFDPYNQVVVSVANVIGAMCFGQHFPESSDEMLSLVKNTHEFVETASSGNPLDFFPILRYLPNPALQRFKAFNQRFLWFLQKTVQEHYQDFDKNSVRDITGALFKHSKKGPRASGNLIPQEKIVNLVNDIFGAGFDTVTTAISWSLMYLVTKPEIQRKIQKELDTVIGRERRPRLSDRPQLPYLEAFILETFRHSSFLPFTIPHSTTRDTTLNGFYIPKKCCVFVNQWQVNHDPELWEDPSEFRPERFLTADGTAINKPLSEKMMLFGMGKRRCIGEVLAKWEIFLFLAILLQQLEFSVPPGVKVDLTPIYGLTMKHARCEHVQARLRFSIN

SMILES | AC50 | activity, negative = inhibition
CC(C)NC(=O)CSc1nnc(C2CC2)n1-c1ccccc1 | inactive | 
NC(=O)NC(=O)Nc1ccccc1Cl | 4.47 µM (active) | 
COc1ccccc1CNc1ncncc1-c1cccnc1 | 0.794 µM (active) | 
Cc1noc(C)c1COc1ccc(C(=O)NCC2CCCO2)cc1 (stereo unspecified) | inactive | 
Cc1ccc(N=Nc2c(N)n(-c3ccccc3)[nH]c2=O)cc1 | 2.82 µM (active) | 
CCn1c(C)nc2cc(C(=O)NNS(=O)(=O)c3ccccc3F)ccc21 | 25.1 µM (active) | 
COC(=O)N1CCC2(CCCN(C(=O)Nc3cccc(F)c3)C2)CC1 | inactive | 
CC1CCC(C(=O)O)([C@H](Br)C(=O)O)CC1 (stereo partly specified) |  | -8.77% [at 11.4 µM]
NC(N)=N/N=C(\c1ccc(Cl)cc1)C1CC1 | 0.794 µM (active) | 
O=C(NCc1ccccn1)c1cc(-c2ccccc2Cl)on1 | 3.55 µM (active) | 
Cc1cc(NC(=O)Nc2ccc(F)cc2)no1 | 10 µM (active) | 
COc1ccc(NC(=O)N2CC[C@@]3(CCCN(C(=O)c4cc(C(F)(F)F)cc(C(F)(F)F)c4)C3)C2)cc1 | inactive | 
COC(=O)c1cc(NC(=O)/C=C/c2ccc3c(c2)OCO3)cc(C(=O)OC)c1 | 12.6 µM (active) | 
CN(C)CCCn1c2c3ccccc3ccc2c2oc(=O)c3ccccc3c21 | 0.316 µM (active) | 
C/C(CCN1CCc2nc(-c3ccccc3)c(-c3ccccc3)cc2C1)=N\OC[C@@H](O)[C@@H]1O[C@@H]2OC(C)(C)O[C@@H]2[C@H]1O |  | -5.51% [at 11.4 µM]
CN1C(=O)C(CC(N)=O)N(NC(=O)c2ccc(Cl)cc2)C1=S (stereo unspecified) | inactive | 
O=c1cnc2cnc(Nc3ccccc3)nc2n1C1CC1 | 0.631 µM (active) | 
S=C(NCc1ccco1)N1CCN(C(c2ccccc2)c2ccccc2)CC1 | inactive | 
Nc1cc(=O)[nH]c(SCC(=O)Nc2ccc(S(=O)(=O)N3CCOCC3)cc2)n1 | inactive | 
O=C(O)c1ccccc1C(=O)Nc1ccc(S(=O)(=O)Nc2nccs2)cc1 | inactive | 
CC(=O)Nc1ccc(Sc2ncccc2C(=O)Nc2ccc(F)cc2)cn1 | inactive | 

SMILES | AC50 | activity, negative = inhibition
CC(C)N=C(Nc1ccc(Cl)cc1)c1cccnc1 | inactive | 
Cc1nc2ncnn2c(C)c1CCC(=O)N1CCN(C(=O)c2ccco2)CC1 | inactive | 
Cc1cccc(Oc2ncnc3onc(C)c23)c1C | 17.8 µM (active) | 
CCc1ccc2c(-c3cccc(Cl)c3)nc(=O)n(CC)c2n1 | 0.126 µM (active) | 
CN(C)c1ncnc2ccc(-c3ccoc3)cc12 | 0.794 µM (active) | 
NC(=O)N[C@H]1NC(=O)NC1=O | inactive | 
CCc1c(C)nc2ccc(Br)cc2c1Cl | 0.316 µM (active) | 
COC(=O)[C@H](CCSC)NC(=O)C/C=C\[C@@H](C)CO |  | 2.44% [at 11.4 µM]
CNC(=S)NNC(=O)COc1ccccc1C | 15.8 µM (active) | 
COc1ccc(C2C(C#N)=C(N)OC3=C2C(=O)CC(C)(C)C3)c([N+](=O)[O-])c1OC (stereo unspecified) | inactive | 
CCSc1nnc(-c2ccccc2NC(C)=O)c(=O)[nH]1 | inactive | 
COc1ccc(S(N)(=O)=O)cc1C(=O)NCCCN1CCN(c2cccc(Cl)c2)CC1 | inactive | 
COc1ccc2oc(=O)c(NC(=O)C3CCCCC3)cc2c1 | 2.51 µM (active) | 
CCN(CC)CCOc1ccc(/C(=C(\Cl)c2ccccc2)c2ccccc2)cc1 | 12.6 µM (active) | 
CCOC(=O)/C(C#N)=C\c1ccc(OCC(=O)Nc2ccc(C)cc2C)c(OC)c1 | inactive | 
COc1ccccc1CC(=O)Nc1cc2oc3ccccc3c2cc1OC | 1 µM (active) | 
C[C@](O)(c1ccccc1)c1nccc2ccccc12 |  | -17.4% [at 11.4 µM]
CC1(C)O[C@H]2[C@@H](O1)[C@@H](On1nnc3ccc(Cl)cc31)O[C@@H]2[C@@H]1COC(C)(C)O1 |  | -10.9% [at 2.29 µM]
CN(C)CC(C)(C)CN1c2ccccc2Sc2ccccc21 |  | -17.7% [at 11.4 µM]
COc1cnc(-c2ccccn2)nc1Oc1ccc(Cl)c2ccccc12 | 5.62 µM (active) | 
CCc1c(C(=O)O)[nH]c2ccc(Br)cc12 | 5.01 µM (active) | 

SMILES | AC50 | activity, negative = inhibition
CN1[C@@H]2CC[C@H]1CC(OC(=O)c1c[nH]c3ccccc13)C2 (stereo partly specified) | inactive | 
COc1ccc(NC(=O)C2CCN(C(=O)c3cccs3)CC2)c(OC)c1 | inactive | 
N#Cc1cccc(-c2cncnc2-n2ccnc2)c1 | 15.8 µM (active) | 
CCNC(=O)NC1(C(=O)Nc2ccc3c(c2)OCCO3)CCCCC1 | inactive | 
CO[C@]1(NC(=O)Cc2cccs2)C(=O)N2C(C(=O)O)=C(COC(N)=O)CS[C@H]21 | inactive | 
O=C(O)c1ccccc1CN1CCC[C@@H](C(=O)O)C1 |  | -5.22% [at 11.4 µM]
CC(=O)c1cn(CCCCCCCCCCn2cc(C(C)=O)c(=O)[nH]c2=O)c(=O)[nH]c1=O | inactive | 
COc1ccc(C2/C(=C(/O)c3ccc4c(c3)CC(C)O4)C(=O)C(=O)N2CCN2CCOCC2)cc1 (stereo unspecified) | inactive | 
COc1ccccc1Cn1c(=S)[nH]c2cc(C(=O)N3CCN(C)CC3)ccc2c1=O | inactive | 
O=[N+]([O-])c1cc(Cl)cc2c1nc(NCCO)c1ccccc12 | 0.02 µM (active) | 
CC(C)CC(=O)N1CCN(Cc2cccc(F)c2)CC1 | inactive | 
COC(=O)N1CCC2(CCN(Cc3nccs3)CC2)CC1 | inactive | 
COc1ccc(-c2cc(C3CCN(c4ccc(C(C)=O)cc4[N+](=O)[O-])CC3)[nH]n2)cc1 | 7.08 µM (active) | 
COc1cccc(/C(O)=C2/C(=O)C(=O)N(Cc3cccnc3)C2c2ccco2)c1 (stereo unspecified) | inactive | 
C#CCCCO/N=C1/C[C@@H](O)[C@@H](O)[C@@H]2[C@@H]3C(=O)N(C4CCCCC4)C(=O)[C@H]3CC[C@@H]12 |  | 1.04% [at 11.4 µM]
O=C1CCCCCC1C1(O)C(=O)Nc2ccc(Br)cc21 (stereo unspecified) | inactive | 
CN(Cc1ccco1)c1nc(-c2ccc3c(c2)OCO3)nc2ccccc12 | 0.501 µM (active) | 
CCOC(=O)c1c(C(C)(C)C)oc2ccc(O)cc12 | 0.251 µM (active) | 
COC(=O)C/C=C\[C@@H](C)[C@@H](/C=N\OC[C@@H](O)[C@H]1O[C@H]2OC(C)(C)O[C@H]2[C@@H]1O)NS(=O)(=O)c1ccc(C)cc1 |  | 0.282% [at 11.4 µM]
